# Assay results: the supplement of paper PMC8728848
# The entries come from a sample that favours the strongest signals as a whole.
# B1: Gal 7 (Homo sapiens) (protein)
# chain: MSNVPHKSSLPEGIRPGTVLRIRGLVPPNASRFHVNLLCGEEGGSDAALHFNPRLDTSEVVFNSKEGGSWGREERGPGVPFGRGQPFEVLIIASDDGFKAVVGDAQYHHFRHRLPLARVRLVEVGGDVQLDSVRIF
# How the values were obtained:
# Experiment in all cases: glycan array binding signal (z-score within array); higher = stronger binding
# Conditions in all cases: glycan notation: IUPAC condensed, linker removed
# [1] = target: Gal(b1-4)GlcNAc(b1-3)Gal(b1-4)GlcNAc(b1-3)Gal(b1-4)GlcNAc(b1-2)[Gal(b1-4)GlcNAc(b1-3)Gal(b1-4)GlcNAc(b1-3)Gal(b1-4)GlcNAc(b1-6)]Man(a1-6)[Gal(b1-4)GlcNAc(b1-3)Gal(b1-4)GlcNAc(b1-3)Gal(b1-4)GlcNAc(b1-2)Man(a1-3)]Man(b1-4)GlcNAc(b1-4)[Fuc(a1-6)]GlcNAc
# Procedure, shortened: (§1)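 Glycan array data came from 3228 arrays in the Consortium for Functional Glycomics database, and only arrays with an available protein sequence were kept. Glycan names were put into IUPAC-condensed notation, and columns mapping to the same glycan were averaged. The binding signal is a within-array Z-score, averaged across arrays of one protein sequence run at different concentrations or buffers and across linkers. A negative Z-score can be read as non-binding.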
# [2] = target: Gal(b1-4)GlcNAc(b1-3)Gal(b1-4)GlcNAc(b1-3)Gal(b1-4)GlcNAc(b1-3)Gal(b1-4)GlcNAc(b1-2)[Gal(b1-4)GlcNAc(b1-3)Gal(b1-4)GlcNAc(b1-3)Gal(b1-4)GlcNAc(b1-3)Gal(b1-4)GlcNAc(b1-6)]Man(a1-6)[Gal(b1-4)GlcNAc(b1-3)Gal(b1-4)GlcNAc(b1-3)Gal(b1-4)GlcNAc(b1-3)Gal(b1-4)GlcNAc(b1-2)Man(a1-3)]Man(b1-4)GlcNAc(b1-4)[Fuc(a1-6)]GlcNAc
# Procedure, shortened: as §1
# [3] = target: Gal(b1-4)GlcNAc(b1-3)Gal(b1-4)GlcNAc(b1-3)Gal(b1-4)GlcNAc(b1-3)Gal(b1-4)GlcNAc(b1-3)Gal(b1-4)GlcNAc(b1-2)Man(a1-3)[Gal(b1-4)GlcNAc(b1-3)Gal(b1-4)GlcNAc(b1-3)Gal(b1-4)GlcNAc(b1-3)Gal(b1-4)GlcNAc(b1-3)Gal(b1-4)GlcNAc(b1-2)Man(a1-6)]Man(b1-4)GlcNAc(b1-4)GlcNAc
# Procedure, shortened: as §1
# [4] = target: Gal(b1-4)GlcNAc(b1-3)Gal(b1-4)GlcNAc(b1-3)Gal(b1-4)GlcNAc(b1-3)Gal(b1-4)GlcNAc(b1-3)Gal(b1-4)GlcNAc(b1-2)Man(a1-3)[Gal(b1-4)GlcNAc(b1-3)Gal(b1-4)GlcNAc(b1-3)Gal(b1-4)GlcNAc(b1-3)Gal(b1-4)GlcNAc(b1-3)Gal(b1-4)GlcNAc(b1-2)Man(a1-6)]Man(b1-4)GlcNAc(b1-4)[Fuc(a1-6)]GlcNAc
# Procedure, shortened: as §1
# [5] = target: Gal(b1-4)GlcNAc(b1-3)Gal(b1-4)GlcNAc(b1-3)Gal(b1-4)GlcNAc(b1-3)Gal(b1-4)GlcNAc(b1-3)Gal(b1-4)GlcNAc(b1-2)[Gal(b1-4)GlcNAc(b1-3)Gal(b1-4)GlcNAc(b1-3)Gal(b1-4)GlcNAc(b1-3)Gal(b1-4)GlcNAc(b1-3)Gal(b1-4)GlcNAc(b1-6)]Man(a1-6)[Gal(b1-4)GlcNAc(b1-3)Gal(b1-4)GlcNAc(b1-3)Gal(b1-4)GlcNAc(b1-3)Gal(b1-4)GlcNAc(b1-3)Gal(b1-4)GlcNAc(b1-2)Man(a1-3)]Man(b1-4)GlcNAc(b1-4)[Fuc(a1-6)]GlcNAc
# Procedure, shortened: as §1
# [6] = target: Gal(b1-4)GlcNAc(b1-3)Gal(b1-4)GlcNAc(b1-3)GalNAc
# Procedure, shortened: as §1
# Gal3S(b1-3)GalNAc = target: Gal3S(b1-3)GalNAc
# Procedure, shortened: as §1
# Gal3S(b1-4)Glc6S = target: Gal3S(b1-4)Glc6S
# Procedure, shortened: as §1
# [7] = target: Gal3S(b1-4)[Fuc(a1-3)]GlcNAc
# Procedure, shortened: as §1
# Gal6S(b1-3)GlcNAc = target: Gal6S(b1-3)GlcNAc
# Procedure, shortened: as §1
# [8] = target: GalNAc(b1-3)Gal(a1-6)Gal(b1-4)Glc
# Procedure, shortened: as §1
# GlcA(b1-6)Gal = target: GlcA(b1-6)Gal
# Procedure, shortened: as §1
# [9] = target: GlcNAc(b1-2)Man(a1-3)[GlcNAc(b1-2)Man(a1-6)]Man(b1-4)GlcNAc(b1-4)GlcNAc
# Procedure, shortened: as §1
# [10] = target: GlcNAc(b1-2)[GlcNAc(b1-4)]Man(a1-3)[GlcNAc(b1-4)][GlcNAc(b1-2)Man(a1-6)]Man(b1-4)GlcNAc(b1-4)GlcNAc
# Procedure, shortened: as §1
# [11] = target: GlcNAc(b1-2)[GlcNAc(b1-4)]Man(a1-3)[GlcNAc(b1-4)][GlcNAc(b1-2)[GlcNAc(b1-6)]Man(a1-6)]Man(b1-4)GlcNAc(b1-4)GlcNAc
# Procedure, shortened: as §1
# [12] = target: GlcNAc(b1-2)[GlcNAc(b1-6)]Man(a1-6)[GlcNAc(b1-2)Man(a1-3)]Man(b1-4)GlcNAc(b1-4)GlcNAc
# Procedure, shortened: as §1
# [13] = target: GlcNAc(b1-3)Gal(b1-4)GlcNAc(b1-3)Gal(b1-4)GlcNAc(b1-3)Gal(b1-4)GlcNAc(b1-2)[GlcNAc(b1-3)Gal(b1-4)GlcNAc(b1-3)Gal(b1-4)GlcNAc(b1-3)Gal(b1-4)GlcNAc(b1-6)]Man(a1-6)[GlcNAc(b1-3)Gal(b1-4)GlcNAc(b1-3)Gal(b1-4)GlcNAc(b1-3)Gal(b1-4)GlcNAc(b1-2)Man(a1-3)]Man(b1-4)GlcNAc(b1-4)[Fuc(a1-6)]GlcNAc
# Procedure, shortened: as §1
# [14] = target: GlcNAc(b1-3)Gal(b1-4)GlcNAc(b1-3)Gal(b1-4)GlcNAc(b1-3)Gal(b1-4)GlcNAc(b1-3)Gal(b1-4)GlcNAc(b1-2)Man(a1-3)[GlcNAc(b1-3)Gal(b1-4)GlcNAc(b1-3)Gal(b1-4)GlcNAc(b1-3)Gal(b1-4)GlcNAc(b1-3)Gal(b1-4)GlcNAc(b1-2)Man(a1-6)]Man(b1-4)GlcNAc(b1-4)[Fuc(a1-6)]GlcNAc
# Procedure, shortened: as §1
# [15] = target: GlcNAc(b1-3)Gal(b1-4)GlcNAc(b1-3)Gal(b1-4)GlcNAc(b1-3)Gal(b1-4)GlcNAc(b1-3)Gal(b1-4)GlcNAc(b1-2)[GlcNAc(b1-3)Gal(b1-4)GlcNAc(b1-3)Gal(b1-4)GlcNAc(b1-3)Gal(b1-4)GlcNAc(b1-3)Gal(b1-4)GlcNAc(b1-6)]Man(a1-6)[GlcNAc(b1-3)Gal(b1-4)GlcNAc(b1-3)Gal(b1-4)GlcNAc(b1-3)Gal(b1-4)GlcNAc(b1-3)Gal(b1-4)GlcNAc(b1-2)Man(a1-3)]Man(b1-4)GlcNAc(b1-4)[Fuc(a1-6)]GlcNAc
# Procedure, shortened: as §1
# [16] = target: GlcNAc(b1-3)[GlcNAc(b1-6)]GlcNAc
# Procedure, shortened: as §1
# [17] = target: Man(a1-2)Man(a1-2)Man(a1-3)[Man(a1-2)Man(a1-6)[Man(a1-3)]Man(a1-6)]Man(b1-4)GlcNAc(b1-4)GlcNAc
# Procedure, shortened: as §1
# [18] = target: Man(a1-2)Man(a1-6)[Man(a1-3)]Man(a1-6)[Man(a1-2)Man(a1-2)Man(a1-3)]Man(b1-4)GlcNAc(b1-4)GlcNAc
# Procedure, shortened: as §1
# [19] = target: Man(a1-3)[Man(a1-6)]Man(a1-6)[Man(a1-2)Man(a1-3)]Man(b1-4)GlcNAc(b1-4)GlcNAc
# Procedure, shortened: as §1
# [20] = target: Neu5Ac(a2-3)Gal(b1-3)[Fuc(a1-4)]GlcNAc(b1-3)Gal(b1-4)[Fuc(a1-3)]GlcNAc
# Procedure, shortened: as §1
# [21] = target: Neu5Ac(a2-3)Gal(b1-4)GlcNAc(b1-2)Man(a1-3)[GlcNAc(b1-2)Man(b1-4)GlcNAc(b1-2)Man(a1-6)]Man(b1-4)GlcNAc(b1-4)GlcNAc
# Procedure, shortened: as §1
# [22] = target: Neu5Ac(a2-3)Gal(b1-4)GlcNAc(b1-3)Gal(b1-4)GlcNAc(b1-3)GalNAc
# Procedure, shortened: as §1
# [23] = target: Neu5Ac(a2-3)Gal(b1-4)[Fuc(a1-3)]GlcNAc
# Procedure, shortened: as §1
# [24] = target: Neu5Ac(a2-3)[GalNAc(b1-4)]Gal(b1-4)GlcNAc
# Procedure, shortened: as §1
# [25] = target: Neu5Ac(a2-6)Gal(b1-4)GlcNAc(b1-2)[Neu5Ac(a2-6)Gal(b1-4)GlcNAc(b1-6)]Man(a1-6)[Neu5Ac(a2-6)Gal(b1-4)GlcNAc(b1-2)Man(a1-3)][GlcNAc(b1-4)]Man(b1-4)GlcNAc(b1-4)GlcNAc
# Procedure, shortened: as §1
# [26] = target: Neu5Ac(a2-8)Neu5Ac(a2-8)Neu5Ac(a2-3)Gal(b1-4)Glc
# Procedure, shortened: as §1
binder,measurement,setting,value
B1,glycan array binding signal (z-score),[1],4.93
same,glycan array binding signal (z-score),[2],5.2
same,glycan array binding signal (z-score),[3],4.95
same,glycan array binding signal (z-score),[4],4.93
same,glycan array binding signal (z-score),[5],5.14
same,glycan array binding signal (z-score),[6],-0.127
same,glycan array binding signal (z-score),Gal3S(b1-3)GalNAc,0.538
same,glycan array binding signal (z-score),Gal3S(b1-4)Glc6S,2.04
same,glycan array binding signal (z-score),[7],-0.312
same,glycan array binding signal (z-score),Gal6S(b1-3)GlcNAc,-0.324
same,glycan array binding signal (z-score),[8],-0.319
same,glycan array binding signal (z-score),GlcA(b1-6)Gal,-0.332
same,glycan array binding signal (z-score),[9],-0.324
same,glycan array binding signal (z-score),[10],-0.311
same,glycan array binding signal (z-score),[11],-0.33
same,glycan array binding signal (z-score),[12],-0.2
same,glycan array binding signal (z-score),[13],5.04
same,glycan array binding signal (z-score),[14],4.94
same,glycan array binding signal (z-score),[15],5.06
same,glycan array binding signal (z-score),[16],-0.33
same,glycan array binding signal (z-score),[17],-0.333
same,glycan array binding signal (z-score),[18],-0.185
same,glycan array binding signal (z-score),[19],-0.158
same,glycan array binding signal (z-score),[20],-0.197
same,glycan array binding signal (z-score),[21],-0.355
same,glycan array binding signal (z-score),[22],-0.259
same,glycan array binding signal (z-score),[23],-0.305
same,glycan array binding signal (z-score),[24],-0.248
same,glycan array binding signal (z-score),[25],-0.274
same,glycan array binding signal (z-score),[26],-0.015
